18 molecules from the supplement of paper PMC6805474 can be followed below.

The test system of assay [1] is Schistosoma mansoni schistosomula (LE). Briefly: XTT viability relative to DMSO control; higher = more viable (less active). The following applies: 72 h; 10 µM. The method, then: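 XTT/PMS was then added for a further 24 h (72 h total) and A450 was read. % viability = (sample - heat-killed control)/(DMSO control - heat-killed control) x 100, from duplicate wells in two independent experiments.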

Assay [2] has as its system Schistosoma mansoni schistosomula (NMRI). Briefly: phenotypic severity score (0-4); higher = more antischistosomal effect, active = 2 or more. The settings on record: 10 µM.
For assay [3], the system named is Schistosoma mansoni schistosomula (Liberian). As to the kind of experiment: drug effect (1 - score/DMSO control score) (fraction); higher = more antischistosomal effect, active = 0.5 or more; extreme values may be limits of the assay. The following applies: 10 µM. An outline of the steps: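 Schistosomula of the Liberian strain of Schistosoma mansoni were mechanically transformed from cercariae, pre-incubated for at least 12 h, and placed at 50 per well in flat-bottom 96-well plates with Medium 199 containing 5% FCS. Compounds were tested in duplicate at 10 µM at 37 °C and 5% CO2, alongside wells holding 0.1% DMSO. Parasites were scored visually at 10× after 24, 48 and 72 h on a quarter-point scale running from 3 (normal) to 0 (dead). Drug effect came from the mean test-well score relative to the mean DMSO-well score, with negative values set to zero and plates accepted only when the DMSO wells averaged at least 2.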
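Throughout, for phenotypic severity score (0-4): visual microscopic scoring of shape, motility and density changes versus 0.5% DMSO solvent controls, one point per descriptor, degeneracy or death scored 4, mean of duplicate wells.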

Take `NCCC(O)C(=O)N[C@@H]1C[C@H](N)[C@@H](OC2O[C@H](CN)[C@@H](O)[C@H](O)[C@H]2O)[C@H](O)C1OC1O[C@H](CO)[C@@H](O)[C@H](N)[C@H]1O` (stereo partly specified): the XTT viability in assay [1] is 93.8%. Further, the phenotypic severity score in assay [2] (24 h), in assay [2] (48 h) and in assay [2] (72 h) was 0 (inactive) each time. Moreover, the values for the drug effect in assay [3] (24 h), in assay [3] (48 h) and in assay [3] (72 h) were < 0 (inactive), 0.0625 (inactive) and < 0 (inactive), respectively.
On to `CCOC(=O)c1c(NC(=O)c2c(F)c(F)c(F)c(F)c2F)sc(C(N)=O)c1C`, for which the XTT viability in assay [1] is -3.42%. In addition, the phenotypic severity score in assay [2] (24 h), in assay [2] (48 h) and in assay [2] (72 h) was 4 (active) throughout. The drug effect in assay [3] (24 h), in assay [3] (48 h) and in assay [3] (72 h) was 1 (active) in each case.
Take `COc1ccc2nc(C)cc(OCC(=O)Nc3ccccc3OC)c2c1`: the XTT viability in assay [1] turned out to be 108%. In addition, the phenotypic severity score in assay [2] (24 h), in assay [2] (48 h) and in assay [2] (72 h) was 0 (inactive) throughout. Also, the drug effect in assay [3] (24 h) was 0.2 (inactive); in assay [3] (48 h), 0.278 (inactive); in assay [3] (72 h) it was 0.25 (inactive).
`COc1cccn2c(C(=O)N3CCCCC3)c(C(F)(F)F)nc12`: the XTT viability in assay [1] came out at 95.7%. Also, the phenotypic severity score in assay [2] (24 h), in assay [2] (48 h) and in assay [2] (72 h) was 0 (inactive) in each case. The figures for the drug effect in assay [3] (24 h), in assay [3] (48 h) and in assay [3] (72 h) were 0.182 (inactive), 0.2 (inactive) and 0.127 (inactive), respectively.
Take `CCN(CC)S(=O)(=O)c1ccc(Cl)c(C(=O)Nc2ccc3nc(C)sc3c2)c1`: in assay [1], the XTT viability is 87.9%. In addition, the phenotypic severity score is 1 (inactive) in assay [2] (24 h), 0 (inactive) in assay [2] (48 h) and 0 (inactive) in assay [2] (72 h). Besides, the drug effect in assay [3] (24 h) is 0.05 (inactive); in assay [3] (48 h) it was 0.027 (inactive); in assay [3] (72 h), 0.111 (inactive).
Take `O=C(NCCN1CCCC1)c1cc(NCCCCN2CCC(F)(F)CC2)nc2ccc(Cl)cc12`: in assay [1], the XTT viability stood at 86.9%. Besides, the phenotypic severity score is 2 (active) in assay [2] (24 h), 4 (active) in assay [2] (48 h) and 4 (active) in assay [2] (72 h). The drug effect in assay [3] (24 h) was 0.3 (inactive); in assay [3] (48 h) it was 0.389 (inactive); in assay [3] (72 h), 0.562 (active).
As to `C[C@@H]1[C@H](O)[C@@H](C)/C=C/C=C/C=C/C=C/C=C/C=C/C=C/[C@H](O[C@@H]2O[C@H](C)[C@@H](O)[C@H](N)[C@@H]2O)C[C@@H]2O[C@](O)(C[C@@H](O)C[C@@H](O)[C@H](O)CC[C@@H](O)C[C@@H](O)CC(=O)O[C@H]1C)C[C@H](O)[C@H]2C(=O)O`, in assay [1], the XTT viability came to 95%. The phenotypic severity score in assay [2] (24 h), in assay [2] (48 h) and in assay [2] (72 h) was 0 (inactive) in each case. The drug effect is 0.136 (inactive) in assay [3] (24 h), 0.15 (inactive) in assay [3] (48 h) and 0.105 (inactive) in assay [3] (72 h).
As for `Cc1cc(NCCc2ccccc2)nc(NC(=N)Nc2ccc(Cl)cc2)n1`, the XTT viability in assay [1] is 8.5%. Besides, the phenotypic severity score in assay [2] (24 h), in assay [2] (48 h) and in assay [2] (72 h) was 4 (active) each time. Besides, the drug effect in assay [3] (24 h), in assay [3] (48 h) and in assay [3] (72 h) was 1 (active) throughout.
For `CNC(=O)C1Cc2c([nH]c3cc(Cl)ccc23)C2(CCN(CCc3ccccc3)CC2)N1` (stereo unspecified), the XTT viability in assay [1] turned out to be 13.4%. Further, the phenotypic severity score in assay [2] (24 h), in assay [2] (48 h) and in assay [2] (72 h) was 0 (inactive) throughout. Besides, the results for the drug effect in assay [3] (24 h), in assay [3] (48 h) and in assay [3] (72 h) were 0.1 (inactive), 0.514 (active) and 0.394 (inactive), respectively.
For the molecule `Cc1ccc2[nH]c3c(NCCN(C)C)ncnc3c2c1`, in assay [1], the XTT viability turned out to be 72.5%. For the same molecule, the phenotypic severity score in assay [2] (24 h) is 1 (inactive); in assay [2] (48 h), 0 (inactive); in assay [2] (72 h), 1 (inactive). Also, the figures for the drug effect in assay [3] (24 h), in assay [3] (48 h) and in assay [3] (72 h) were 0.25 (inactive), 0.222 (inactive) and 0.333 (inactive), respectively.
In the case of `N#Cc1ccc(-c2ccc(OCC(N)=O)cc2)cc1`, in assay [1], the XTT viability came out at 73.9%. Further, the phenotypic severity score in assay [2] (24 h) is 0 (inactive); in assay [2] (48 h), 1 (inactive); in assay [2] (72 h), 0 (inactive). The values for the drug effect in assay [3] (24 h), in assay [3] (48 h) and in assay [3] (72 h) were 0.182 (inactive), 0.2 (inactive) and 0.127 (inactive), respectively.
As for `Nc1ncnc2c1ncn2[C@@H]1O[C@H](COS(=O)(=O)NC(=O)c2ccccc2O)[C@@H](O)[C@H]1O`, the XTT viability in assay [1] was found to be 113%. The phenotypic severity score in assay [2] (24 h), in assay [2] (48 h) and in assay [2] (72 h) was 0 (inactive) throughout. For the same molecule, the drug effect in assay [3] (24 h) is 0.1 (inactive); in assay [3] (48 h), 0.111 (inactive); in assay [3] (72 h), 0.125 (inactive).
In the case of `CS(=O)(=O)Cc1nc2ccccc2oc1=O`, the XTT viability in assay [1] stood at 355%. Further, the phenotypic severity score in assay [2] (24 h), in assay [2] (48 h) and in assay [2] (72 h) was 0 (inactive) throughout. Moreover, the drug effect was 0.182 (inactive) in assay [3] (24 h), 0.45 (inactive) in assay [3] (48 h) and 0.455 (inactive) in assay [3] (72 h).
As for `CS(=O)(=O)N1CCC(CCn2nc(Cc3cccc4ccccc34)c3c(N)ncnc32)CC1`, the XTT viability in assay [1] was 90.7%. Also, the phenotypic severity score in assay [2] (24 h), in assay [2] (48 h) and in assay [2] (72 h) was 0 (inactive) each time. Besides, the drug effect was 0.273 (inactive) in assay [3] (24 h), 0.45 (inactive) in assay [3] (48 h) and 0.509 (active) in assay [3] (72 h).
In the case of `O=C(Nc1nc(-c2ccccn2)cs1)c1cncn1-c1ccccc1`, the XTT viability in assay [1] amounted to 68.7%. The phenotypic severity score in assay [2] (24 h), in assay [2] (48 h) and in assay [2] (72 h) was 0 (inactive) throughout. Moreover, the figures for the drug effect in assay [3] (24 h), in assay [3] (48 h) and in assay [3] (72 h) were 0.0909 (inactive), 0.15 (inactive) and 0.236 (inactive), respectively.
Turning to `CCC(NC(=O)c1ccccc1NC(=O)c1ccc(C)cc1)C(=O)OC` (stereo unspecified), the XTT viability in assay [1] amounted to 82.9%. For the same molecule, the phenotypic severity score in assay [2] (24 h) was 0 (inactive); in assay [2] (48 h), 1 (inactive); in assay [2] (72 h) it was 1 (inactive). Moreover, the values for the drug effect in assay [3] (24 h), in assay [3] (48 h) and in assay [3] (72 h) were 0.2 (inactive), 0.167 (inactive) and 0.25 (inactive), respectively.
Consider `OC[C@H]1O[C@@H](n2c3ccc(Cl)cc3c3c(-c4cc5ccccc5o4)ncnc32)C(O)[C@H]1O` (stereo partly specified), for which the XTT viability in assay [1] was 93.9%. Further, the phenotypic severity score in assay [2] (24 h), in assay [2] (48 h) and in assay [2] (72 h) was 0 (inactive) throughout. Further, the drug effect is 0.158 (inactive) in assay [3] (24 h), 0.111 (inactive) in assay [3] (48 h) and < 0 (inactive) in assay [3] (72 h).
Regarding `Cc1cccc(-c2nc(Nc3ccncn3)c3sccc3n2)n1`, the XTT viability in assay [1] turned out to be 39.9%. Besides, the phenotypic severity score was 1 (inactive) in assay [2] (24 h), 3 (active) in assay [2] (48 h) and 4 (active) in assay [2] (72 h). In addition, the drug effect was 0.405 (inactive) in assay [3] (24 h), 0.667 (active) in assay [3] (48 h) and 0.75 (active) in assay [3] (72 h).
